# The supplement of paper PMC8728848
# About 410 targets per protein were measured; listed, in parts, are those with the strongest signals and a random draw of the rest.
# B1: MPA (Maclura pomifera), P18674 (protein)
# chain: GVTFDDGAYTGIREINFEYNSETAIGGLRVTYDLNGMPFVAEDHKSFITGFKPVKISLEFPSEYIVEVSGYVGKVEGYTVIRSLTFKTNKQTYGPYGVTNGTPFSLPIENGLIVGFKGSIGYWLDYFSIYLSL
# How the values were obtained:
# Test in all cases: glycan array binding signal (z-score within array); higher = stronger binding
# Conditions in all cases: glycan notation: IUPAC condensed, linker removed
# [1] = molecular target: GlcNAc(b1-3)Gal(b1-4)GlcNAc(b1-3)Gal(b1-4)GlcNAc(b1-2)Man(a1-3)[GlcNAc(b1-3)Gal(b1-4)GlcNAc(b1-3)Gal(b1-4)GlcNAc(b1-2)Man(a1-6)]Man(b1-4)GlcNAc(b1-4)GlcNAc
# Summary of the method: (§1)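 The binding signal is a Z-score computed within each array. Data were drawn from 3228 arrays in the Consortium for Functional Glycomics database, restricted to those with a known protein sequence. Scores were averaged over arrays of the same protein sequence at different concentrations or buffers, and over linkers, and negative values can be taken as non-binding.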
# [2] = molecular target: GlcNAc(b1-3)Gal(b1-4)GlcNAc(b1-3)Gal(b1-4)GlcNAc(b1-3)Gal(b1-4)GlcNAc(b1-2)Man(a1-3)[GlcNAc(b1-3)Gal(b1-4)GlcNAc(b1-3)Gal(b1-4)GlcNAc(b1-3)Gal(b1-4)GlcNAc(b1-2)Man(a1-6)]Man(b1-4)GlcNAc(b1-4)[Fuc(a1-6)]GlcNAc
# Summary of the method: as §1
# [3] = molecular target: GlcNAc(b1-3)Gal(b1-4)GlcNAc(b1-3)Gal(b1-4)GlcNAc(b1-3)Gal(b1-4)GlcNAc(b1-2)[GlcNAc(b1-3)Gal(b1-4)GlcNAc(b1-3)Gal(b1-4)GlcNAc(b1-3)Gal(b1-4)GlcNAc(b1-6)]Man(a1-6)[GlcNAc(b1-3)Gal(b1-4)GlcNAc(b1-3)Gal(b1-4)GlcNAc(b1-3)Gal(b1-4)GlcNAc(b1-2)Man(a1-3)]Man(b1-4)GlcNAc(b1-4)[Fuc(a1-6)]GlcNAc
# Summary of the method: as §1
# [4] = molecular target: GlcNAc(b1-3)Gal(b1-4)GlcNAc(b1-3)Gal(b1-4)GlcNAc(b1-3)Gal(b1-4)GlcNAc(b1-3)Gal(b1-4)GlcNAc(b1-2)[GlcNAc(b1-3)Gal(b1-4)GlcNAc(b1-3)Gal(b1-4)GlcNAc(b1-3)Gal(b1-4)GlcNAc(b1-3)Gal(b1-4)GlcNAc(b1-6)]Man(a1-6)[GlcNAc(b1-3)Gal(b1-4)GlcNAc(b1-3)Gal(b1-4)GlcNAc(b1-3)Gal(b1-4)GlcNAc(b1-3)Gal(b1-4)GlcNAc(b1-2)Man(a1-3)]Man(b1-4)GlcNAc(b1-4)[Fuc(a1-6)]GlcNAc
# Summary of the method: as §1
# [5] = molecular target: GlcNAc(b1-3)Gal(b1-4)GlcNAc(b1-3)Gal(b1-4)GlcNAc(b1-3)GalNAc
# Summary of the method: as §1
# [6] = molecular target: GlcNAc(b1-4)GlcNAc(b1-4)GlcNAc(b1-4)GlcNAc(b1-4)GlcNAc(b1-4)GlcNAc
# Summary of the method: as §1
# [7] = molecular target: Man(a1-2)Man(a1-2)Man(a1-6)[Man(a1-3)]Man
# Summary of the method: as §1
# [8] = molecular target: Man(a1-2)Man(a1-3)[Man(a1-2)Man(a1-6)]Man(a1-6)[Man(a1-2)Man(a1-2)Man(a1-3)]Man
# Summary of the method: as §1
# [9] = molecular target: Neu5Ac(a2-3)Gal(b1-3)GalNAc(b1-4)[Neu5Ac(a2-3)]Gal(b1-4)Glc
# Summary of the method: as §1
# [10] = molecular target: Neu5Ac(a2-3)Gal(b1-3)GalNAc(b1-4)[Neu5Ac(a2-8)Neu5Ac(a2-3)]Gal(b1-4)Glc
# Summary of the method: as §1
# [11] = molecular target: Neu5Ac(a2-3)Gal(b1-3)GlcNAc(b1-2)Man
# Summary of the method: as §1
# [12] = molecular target: Neu5Ac(a2-3)Gal(b1-3)[Neu5Ac(a2-6)]GalNAc
# Summary of the method: as §1
# [13] = molecular target: Neu5Ac(a2-3)Gal(b1-4)GlcNAc(b1-2)[Neu5Ac(a2-3)Gal(b1-4)GlcNAc(b1-6)]Man(a1-6)[Neu5Ac(a2-3)Gal(b1-4)GlcNAc(b1-2)Man(a1-3)][GlcNAc(b1-4)]Man(b1-4)GlcNAc(b1-4)GlcNAc
# Summary of the method: as §1
# [14] = molecular target: Neu5Ac(a2-3)Gal(b1-4)GlcNAc(b1-3)Gal(b1-4)GlcNAc(b1-3)Gal(b1-4)GlcNAc(b1-2)Man(a1-3)[Neu5Ac(a2-3)Gal(b1-4)GlcNAc(b1-3)Gal(b1-4)GlcNAc(b1-3)Gal(b1-4)GlcNAc(b1-2)Man(a1-6)]GalNAc
# Summary of the method: as §1
# [15] = molecular target: Neu5Ac(a2-6)Gal(b1-4)GlcNAc(b1-3)Gal(b1-4)GlcNAc(b1-3)Gal(b1-4)GlcNAc(b1-2)Man(a1-3)[Neu5Ac(a2-6)Gal(b1-4)GlcNAc(b1-3)Gal(b1-4)GlcNAc(b1-3)Gal(b1-4)GlcNAc(b1-2)Man(a1-6)]GalNAc
# Summary of the method: as §1
# [16] = molecular target: Neu5Ac(a2-6)GlcNAc(b1-4)GlcNAc
# Summary of the method: as §1
# [17] = molecular target: Neu5Ac(a2-8)Neu5Ac(a2-3)[GalNAc(b1-4)]Gal(b1-4)Glc
# Summary of the method: as §1
# [18] = molecular target: Neu5Ac(a2-8)Neu5Ac(a2-8)Neu5Ac(a2-3)[Gal(b1-3)GalNAc(b1-4)]Gal(b1-4)Glc
# Summary of the method: as §1
# [19] = molecular target: Neu5Gc(a2-3)Gal(b1-4)Glc
# Summary of the method: as §1
# [20] = molecular target: Neu5Gc(a2-8)Neu5Gc(a2-3)Gal(b1-4)GlcNAc(b1-3)Gal(b1-4)GlcNAc
# Summary of the method: as §1
binder,measurement,setting,value
B1,glycan array binding signal (z-score),[1],3.5
same,glycan array binding signal (z-score),[2],5.73
same,glycan array binding signal (z-score),[3],4.46
same,glycan array binding signal (z-score),[4],0.56
same,glycan array binding signal (z-score),[5],-0.343
same,glycan array binding signal (z-score),[6],-0.082
same,glycan array binding signal (z-score),[7],-0.161
same,glycan array binding signal (z-score),[8],-0.215
same,glycan array binding signal (z-score),[9],-0.301
same,glycan array binding signal (z-score),[10],-0.179
same,glycan array binding signal (z-score),[11],1.21
same,glycan array binding signal (z-score),[12],0.304
same,glycan array binding signal (z-score),[13],-0.334
same,glycan array binding signal (z-score),[14],3.56
same,glycan array binding signal (z-score),[15],6.71
same,glycan array binding signal (z-score),[16],-0.39
same,glycan array binding signal (z-score),[17],-0.273
same,glycan array binding signal (z-score),[18],-0.044
same,glycan array binding signal (z-score),[19],-0.156
same,glycan array binding signal (z-score),[20],-0.219
